Screening results from PubChem BioAssay.
Pf Dd2 inh: inhibitors of Plasmodium falciparum Dd2 growth; AID 1347417; P. falciparum Dd2 growth, SYBR Green, 72 h; 120,000 tested, 4.3% active; Potency, µM (doses to about 28.9 µM), inactives show top-dose activity, negative = inhibition, most hits filed as inhibitors; active = well fitted inhibition curve with a large enough effect;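 note: plate controls were DMSO vehicle for no effect and reference drug for full effect; nearly all actives have a fitted effect of over 65% in size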
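Readout: SYBR Green fluorescence, 485 nm excitation, 535 nm emission, after ~16 h lysis at 37C. Before that, Dd2-infected red cells (2.5% hematocrit) grew 72 h with compound, 29 uM top final concentration.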
* = called active by the depositor; [ ] = dose if it differs, or a comment. The sample as a whole holds a higher share of hits than the screen did. Potency is the fitted concentration of half-maximal effect.

Screening Cc1ccc(C)c(S(=O)(=O)N2CCCC(Cn3c(C4CC4)nc4cccnc43)C2)c1 (stereo not given) returned Pf Dd2 inh -9%.
For COc1ccc(S(=O)(=O)c2c(C(=O)c3ccc(C)c(C)c3)cnc3ccc(F)cc23)cc1 the results were Pf Dd2 inh -22%.
`Cc1ccc(-c2ccc3nnc(CNC(=O)c4ccccc4C)n3n2)cc1C` gave Pf Dd2 inh 2%.
`COCc1nn(CC(=O)N2CCc3sccc3C2)c(=O)n1-c1ccccc1` gave Pf Dd2 inh -8%.
`OCC1CN(C2CCC2)CC12CCN(C1CCC1)CC2` (stereo not given) gave Pf Dd2 inh 1%.
For COc1ccc(C(=O)N[C@@H]2CCC[C@@H]2C(=O)NCc2ccc3c(c2)OCO3)cn1 the results were Pf Dd2 inh -7%.
`CCN1CCN(c2cc3c(cc2F)c(=O)c(S(=O)(=O)c2ccccc2)cn3C)CC1` gave Pf Dd2 inh -5%.
Screening COc1ccccc1CN1C[C@@H]2C(=O)N(CCCN3CCCC3=O)C(=O)[C@@H]2C1 returned Pf Dd2 inh 21%.
CN(C)c1ccc(CN[C@H]2C[C@H]3C(=O)NC[C@@H](CCC(=O)N4CCC(O)CC4)N3C2)cc1 was read as Pf Dd2 inh 33%.
`CCCN(CCC)CCCNC(=O)C1CCN(S(=O)(=O)CC)CC1` gave Pf Dd2 inh 61%.
For O=C(CN1C(=O)C2(SCC(=O)N2c2ccccc2)c2ccccc21)NCCc1ccccc1 (stereo not given) the results were Pf Dd2 inh 16%.
For COc1ccc(-c2noc(CN(C)CCOc3ccc(C)cc3)n2)c(OC)c1OC the results were Pf Dd2 inh -3%.
CN(CC1CCOC1)S(=O)(=O)c1cccc(F)c1 (stereo not given) was read as Pf Dd2 inh 28%[5.79 µM].
For CCCn1cnnc1-c1nc2c([nH]1)CC(c1ccccc1OC)CNC2=O (stereo not given) the results were Pf Dd2 inh -10%.
O=C(Cn1nnnc1CN1CCOCC1)N1CCCC1c1ccc(F)cc1 (stereo not given) was read as Pf Dd2 inh 10%.
`CN1C(=O)C(CC(=O)NCC2CCN(Cc3ccc(F)cc3)CC2)=C2CCCCC21` (stereo not given) gave Pf Dd2 inh 5µM*.
Screening Cn1c(C(=O)NCC2CC2)nc2nc(-c3ccccc3)c(Cl)cc21 returned Pf Dd2 inh -13%[44.1 µM].
Screening COc1ccccc1CN1CCC2(CC1)CC(C(=O)O)N(C(C)=O)C2 (stereo not given) returned Pf Dd2 inh 6%.
For CCC(=O)N1CCC(Cc2nc(-c3ccccc3)n[nH]2)CC1 the results were Pf Dd2 inh -27%.
For CCNC(=O)NCC(=O)N1CCCCCCNC(=O)CC1c1ccccc1 (stereo not given) the results were Pf Dd2 inh 39%.
`Cn1cc(CN2C[C@H](C(=O)Nc3ccn(C)n3)C[C@@H]2c2cccc(C(F)(F)F)c2)cn1` gave Pf Dd2 inh inactive.
For Cc1n[nH]c(C)c1C(N)C(=O)N(C)Cc1ccnc2ccccc12 (stereo not given) the results were Pf Dd2 inh 3%.
`COc1cccc(-c2n[nH]c3c2C(c2ccccn2)N(C)C3=O)c1` (stereo not given) gave Pf Dd2 inh 5%.
Screening CC(C)(C)c1ccc(C(=O)Nc2onc3c2CCCC3)cc1 returned Pf Dd2 inh 7.9µM*.
Screening O=C(CN1CCCc2nc(-c3ccncc3)ncc2C1=O)NCC1CC1 returned Pf Dd2 inh -24%.
Screening CCOC(=O)C1CCN(S(=O)(=O)c2cc3c4c(c2)CC(=O)N4CCC3)CC1 returned Pf Dd2 inh 10µM*.
For O=C(CSc1nc(-c2ccccc2)no1)N1CCN(c2ccccc2)CC1 the results were Pf Dd2 inh 10µM*.
`CC(C)(C)c1ccc(-c2cc(C[C@H]3CNCC[C@H]3CC(=O)N3CCC(Cc4ccccc4)CC3)no2)cc1` gave Pf Dd2 inh inactive.
`Cc1cccc(NC(=O)Cn2ccn3nc(-c4ccc(F)cc4)c(CO)c3c2=O)c1C` gave Pf Dd2 inh -8%.
Screening NC(=O)CNC(=O)[C@@]1(O)C[C@@H](O)[C@H](O)[C@@H](NC(=O)c2ccc(F)c(Cl)c2)C1 returned Pf Dd2 inh -3%[44.1 µM].
COCCNC(=O)[C@@H]1CCC[C@@H](NC(=O)C(C)(C)C)CN(C)C(=O)C1 was read as Pf Dd2 inh -8%[44.1 µM].
For CCCc1cc(C(=O)N[C@H](c2ccccn2)C2CC(O)C2)cs1 (stereo not given in full) the results were Pf Dd2 inh -1%.
CCOC(=O)c1c(NC(=O)CSc2cn(CCNC(=O)c3ccc(OCC)cc3)c3ccccc23)sc2c1CCCC2 was read as Pf Dd2 inh inactive.
Cc1nonc1CC(=O)N1CCCC(c2nnc(Cn3cccn3)n2C)C1 (stereo not given) was read as Pf Dd2 inh -13%.
Screening NCc1ccccc1-c1cc(F)cc(F)c1 returned Pf Dd2 inh 13µM*.
Screening COc1ccc(Cl)cc1NC(=O)c1c(NCc2ccc(C)o2)sc2c1CCCCC2 returned Pf Dd2 inh 14µM*.
For CC(=O)N1CCc2c(sc3c2c(=O)n(Cc2ccccc2)c(=O)n3Cc2ccc(Cl)cc2)C1 the results were Pf Dd2 inh -22%.
`Cc1ccc(C)c(NC(=O)C2CCN(c3ncnc4c3nc3n4CCCCC3)CC2)c1` gave Pf Dd2 inh 15%.
`CCN1c2cc(C(=O)NC3CCCC3)ccc2C(=O)N2CCCCCC21` (stereo not given) gave Pf Dd2 inh inactive.
`COc1ccccc1NC(=O)c1sc2nc(C)c(C(=O)Nc3ccc(C)cc3C)c(-c3ccccc3Cl)c2c1N` gave Pf Dd2 inh 5.6µM*.
For CCc1nc(C)cc(-c2cc(OC)c(OC)c(OC)c2)n1 the results were Pf Dd2 inh -18%.
Screening O=C(c1ccccc1)N1CCN(C(=O)c2nnn3c2COC(c2ccccc2)C3)CC1 (stereo not given) returned Pf Dd2 inh inactive.
`Cc1ccc(NC(=O)c2cc(S(=O)(=O)NC3CCCCCC3)ccc2F)cc1F` gave Pf Dd2 inh 4.5µM*.
Screening C[S+](=O)([O-])c1ccc(-c2nc(C(=O)NC3CC3)n3ccccc23)cc1 returned Pf Dd2 inh inactive.
O=C(NCc1ccccc1)N1CC(n2cc(C(=O)N3CCOCC3)nn2)C1 was read as Pf Dd2 inh -6%.
Screening NC(=O)CN1C(=O)C2(SCC(=O)N2c2cccc(F)c2)c2ccccc21 (stereo not given) returned Pf Dd2 inh 13%.
For COCCN1C(=O)[C@@H]2C[C@@H](CN2Cc2ccc(C#N)cc2)Oc2ccccc21 the results were Pf Dd2 inh -11%[44.1 µM].
O=C(NCC(c1cccnc1)N1CCN(c2ccccc2F)CC1)C(=O)Nc1ccc(F)cc1F (stereo not given) was read as Pf Dd2 inh 3.2µM*.
Screening CC(C)CNC[C@H]1O[C@H](Cc2cc(CN3CCOCC3)on2)CC[C@@H]1O returned Pf Dd2 inh 2%[44.1 µM].
